The whole screen tested about 310,000 compounds, of which about 14,000 (4.5%) showed an effect of 50% or more. Effects have a minus sign here. The sample as a whole holds a higher share of strong results than the screen did.
Target: human ether-à-go-go-related gene (hERG) potassium channel (human, UniProt Q12809)
Test: primary screen, population patch clamp on CHO cells stably expressing hERG; higher = less effect of the substance
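Note: peak tail current of the secondary pulse compared with the same well before compound.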

Sequence of human ether-à-go-go-related gene (hERG) potassium channel (Q12809 whole entry, looked up): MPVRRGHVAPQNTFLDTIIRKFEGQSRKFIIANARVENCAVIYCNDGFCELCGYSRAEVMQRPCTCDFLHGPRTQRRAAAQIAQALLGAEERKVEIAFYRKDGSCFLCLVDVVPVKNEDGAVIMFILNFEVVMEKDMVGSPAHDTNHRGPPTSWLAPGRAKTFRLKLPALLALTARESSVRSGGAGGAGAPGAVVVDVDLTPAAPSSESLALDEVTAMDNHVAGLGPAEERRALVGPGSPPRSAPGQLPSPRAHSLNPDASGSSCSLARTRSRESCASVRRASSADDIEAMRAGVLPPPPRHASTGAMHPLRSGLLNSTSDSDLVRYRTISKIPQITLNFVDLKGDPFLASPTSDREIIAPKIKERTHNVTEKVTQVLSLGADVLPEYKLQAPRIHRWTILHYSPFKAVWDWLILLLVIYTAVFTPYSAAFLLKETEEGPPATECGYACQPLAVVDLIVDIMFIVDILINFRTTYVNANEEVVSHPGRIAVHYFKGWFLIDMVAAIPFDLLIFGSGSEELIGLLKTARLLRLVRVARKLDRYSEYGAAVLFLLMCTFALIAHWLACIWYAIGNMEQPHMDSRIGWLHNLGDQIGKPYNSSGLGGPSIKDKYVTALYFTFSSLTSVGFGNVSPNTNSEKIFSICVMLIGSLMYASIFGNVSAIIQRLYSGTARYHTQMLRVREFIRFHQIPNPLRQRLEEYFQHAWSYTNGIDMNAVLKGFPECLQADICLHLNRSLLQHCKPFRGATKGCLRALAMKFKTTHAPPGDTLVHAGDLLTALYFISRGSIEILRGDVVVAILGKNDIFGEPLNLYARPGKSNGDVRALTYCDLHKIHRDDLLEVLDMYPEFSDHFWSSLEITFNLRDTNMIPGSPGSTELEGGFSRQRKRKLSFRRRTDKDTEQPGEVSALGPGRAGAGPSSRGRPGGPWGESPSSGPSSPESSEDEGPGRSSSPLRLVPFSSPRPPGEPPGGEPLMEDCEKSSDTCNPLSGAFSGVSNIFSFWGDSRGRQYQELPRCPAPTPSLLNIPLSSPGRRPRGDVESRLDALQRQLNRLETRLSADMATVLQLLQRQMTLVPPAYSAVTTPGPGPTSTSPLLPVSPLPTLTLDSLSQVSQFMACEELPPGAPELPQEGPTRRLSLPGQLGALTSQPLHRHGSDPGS

| Structure (SMILES) | hERG current change (%, negative = inhibition) at 10uM [%] |
| --- | --- |
| CCCCCn1ccc(=N)cc1.I | 11.7 |
| Br.COc1ccc(C(=O)Cn2c(=N)n(C)c3ccccc32)cc1 | -28.8 |
| Nc1ccc(Oc2ccc(Br)cc2)cc1 | -4.61 |
| O=C(CSc1nnc(CNc2ccc(F)cc2)o1)N1c2ccccc2Sc2ccccc21 | 11 |
| Cc1ccc(CSc2ncnc3ccccc23)cc1 | 11.3 |
| CC1CCN(c2ccccc2NC(=O)c2ccc(Br)o2)CC1 | -0.73 |
| CN1CCN(C2Cc3cc(F)ccc3Sc3ccc(Cl)cc32)CC1.O=C(O)/C=C\C(=O)O (centres unmarked) | -44.8 |
| O=C(CN1CCN(CC(=O)Nc2ccc(Cl)cc2)CC1)Nc1ccc(F)cc1 | -76.9 |
| CCC(C)(C)C1CCc2c(sc(NC(=O)c3ccccc3C(=O)O)c2C#N)C1 (centres unmarked) | 10.3 |
| O=C(c1ccc(Br)cc1)N1CCCc2ccccc21 | -6.19 |
| COc1ccccc1NC(=O)C1CCCN(c2nc(C)cc(C)n2)C1 (centres unmarked) | -10 |
| O=C(CS(=O)(=O)c1c[nH]c2ccccc12)Nc1ccc(F)cc1 | -21.8 |
| NC(=O)C1CCN(C(=O)COc2ccc3c(c2)oc(=O)c2ccccc23)CC1 | 3.62 |
| Cn1c(=O)c2c(nc(SCCN3CCCCC3)n2Cc2ccccc2)n(C)c1=O | -76 |
| O=C(NNC1=C(C(=O)C(F)(F)F)CCC1)c1cccc(Cl)c1 | 7.77 |
| CSc1ccc(C#N)cc1NC(=O)c1ccccc1 | -36.5 |
| Cc1ccsc1C(=O)C1CCCN(Cc2ccn[nH]2)C1 (centres unmarked) | 6.96 |
| CC(=O)Nc1ccc(NC(=O)CSc2ccc3nnc(-c4cccnc4)n3n2)cc1 | 2.95 |
| CCOc1ccc(-n2c(SCc3cc(=O)oc4cc(C)ccc34)nnc2-c2cccnc2)cc1 | -70.7 |
| Cc1ccc(C(=O)N2CC(=O)Nc3ccc(F)cc3C2c2ccccc2)cc1 (centres unmarked) | -4.56 |
| CCN(CC)CCCN(Cc1cc2cc3c(cc2[nH]c1=O)OCO3)C(=S)Nc1ccccc1OC | -10.5 |
| O=C(C1COc2ccccc2O1)N1CCN(c2ccc(F)cc2)CC1 (centres unmarked) | -40.7 |
| O=C(CN1CCOCC1)Nc1ncc(Cc2cccc(Cl)c2)s1 | -43 |
| CC(NC(=O)NC1CCCCC1)C(c1cccs1)N1CCN(C)CC1 (centres unmarked) | -8.03 |

| Structure (SMILES) | hERG current change (%, negative = inhibition) at 10uM [%] |
| --- | --- |
| Cc1sc(NC(=O)c2ccco2)c(C(c2ccncc2)N2CCOCC2)c1C (centres unmarked) | -37.1 |
| COc1ccccc1NC(=O)c1ccc(NC(=O)CN2CCCC2)cc1 | -34.2 |
| O=C(CCN1C(=O)COc2ccccc21)NCCN1CCN(c2ccccc2F)CC1 | -33.5 |
| Cc1ccc(N2C(=O)NC3(CCCCC3)C2=O)cc1 | 9.24 |
| CCC(Oc1ccccc1)C(=O)N1CCC(C(N)=O)CC1 (centres unmarked) | 15.8 |
| CC(C)CC(=O)Nc1ncnc2c1C(=O)CC(C)(C)C2 | -0.157 |
| O=C(Nc1ccc(F)cc1F)c1sccc1SCc1cccc(C(F)(F)F)c1 | -4.52 |
| O=C(c1ccccc1S(=O)(=O)NCC(O)COc1ccc([N+](=O)[O-])cc1)N1CCCCC1 (centres unmarked) | -56.8 |
| CN=C1S/C(=C/c2cn(CC(=O)OC)c3ccccc23)C(=O)N1C | 11.1 |
| CC(C)C(CC(=O)N1CCCCC1)C1CCOC(C)(C)C1 (centres unmarked) | -2.24 |
| CCOC(=O)c1sc(NC(=O)c2ccc(Cl)s2)cc1C | 3.03 |
| COC(=O)c1cc(S(=O)(=O)NCC2CCN(Cc3cc(C)ccc3C)CC2)c[nH]1 | -11 |
| O=C(NCCCn1ccnc1)/C(=C/c1ccco1)NC(=O)c1ccco1 | -45.6 |
| FC(F)(F)c1cc(-c2ccc(Cl)cc2)nc(NCc2cccnc2)n1 | 3.07 |
| CCOc1ccccc1CN1CCN(Cc2cc(=O)c3ccccc3[nH]2)CC1CCO (centres unmarked) | -66.6 |
| O=c1cc(N2CCN(Cc3ccccc3)CC2)[nH]c(=O)n1-c1ccc(Br)cc1 | -10.7 |
| Cc1ccc(NC(=S)NNC(=S)NC2CCCCC2)cc1 | 21 |
| CN(Cc1ncc[nH]1)Cc1cn(-c2ccccc2)nc1-c1ccc2c(c1)OCO2 | -60.1 |
| Cc1csc(NC(=O)C2CCN(S(=O)(=O)c3ccc4c(c3)oc(=O)n4C)CC2)n1 | -11.5 |
| Cc1ccc(S(=O)(=O)NCC(=O)OCN2C(=O)c3ccccc3C2=O)cc1 | 5.91 |
| COc1ccc(/C=N/Nc2cc(C)nc3ccc(OC)cc23)c(OC)c1 | -50.1 |
| COCCn1c(SC(C)C(=O)Nc2ccc(Cl)cn2)nnc1-c1ccncc1 (centres unmarked) | 4.13 |
| CC(=O)c1sc(NC(=O)c2cc(=O)c3ccccc3o2)nc1C | 10.1 |
